{
  "source": "PubChem BioAssay",
  "data": [
    {"biological_target": "NADPH oxidase 5 (Homo sapiens) (UniProt Q96PH1)", "sequence (Q96PH1 whole entry, looked up)": "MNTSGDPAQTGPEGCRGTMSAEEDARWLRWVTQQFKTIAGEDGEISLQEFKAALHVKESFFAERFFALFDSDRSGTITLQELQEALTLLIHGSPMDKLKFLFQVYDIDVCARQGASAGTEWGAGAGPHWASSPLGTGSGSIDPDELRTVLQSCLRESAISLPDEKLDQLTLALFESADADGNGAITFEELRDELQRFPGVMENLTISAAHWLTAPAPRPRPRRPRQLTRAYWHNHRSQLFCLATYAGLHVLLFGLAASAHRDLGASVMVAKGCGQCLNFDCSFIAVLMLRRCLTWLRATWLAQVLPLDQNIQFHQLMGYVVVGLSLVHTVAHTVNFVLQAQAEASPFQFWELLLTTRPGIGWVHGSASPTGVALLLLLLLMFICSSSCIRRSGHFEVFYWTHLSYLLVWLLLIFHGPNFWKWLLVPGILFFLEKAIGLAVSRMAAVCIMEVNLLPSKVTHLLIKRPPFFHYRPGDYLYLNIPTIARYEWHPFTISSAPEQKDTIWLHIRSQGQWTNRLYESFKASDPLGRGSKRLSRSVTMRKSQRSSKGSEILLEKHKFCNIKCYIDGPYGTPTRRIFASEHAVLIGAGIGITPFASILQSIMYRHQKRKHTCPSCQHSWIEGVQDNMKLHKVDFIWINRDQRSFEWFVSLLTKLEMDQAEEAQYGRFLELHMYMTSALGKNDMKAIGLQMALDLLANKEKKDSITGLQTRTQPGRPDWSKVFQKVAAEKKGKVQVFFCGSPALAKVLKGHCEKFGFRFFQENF", "assay": "compounds shifting NOX5 Amplex Red fluorescence – cell-based, HEK293-NOX5, NOX inhibitor project, primary screen (AID 1161)", "conditions": "HEK293-NOX5, ionomycin, 45 min, higher = more signal", "values": [
      {"smiles": "Cc1cc2c(nc1C)CCCCN2CC(C)ON=C[C@@H](C)[C@H](OCc1ccccc1)C(C)C", "note": "(stereo partly specified)", "z-score": -3.3},
      {"smiles": "CO[C@@H]1C=CCC(=O)N2CCC[C@H]2C(=O)OC[C@@H](C)C(=O)OC[C@H]1C", "z-score": 0.147},
      {"smiles": "CO[C@@H]1C=CCC(=O)N[C@@H](C)C(=O)OC[C@@H](OC)[C@H](C)CCCC(=O)OC[C@H]1C", "z-score": 0.645},
      {"smiles": "COc1ccc(COC(=O)NN=C2C[C@@H](O)[C@@H](O)[C@@H]3[C@@H]4C(=O)N(c5ccc(F)cc5F)C(=O)[C@@H]4CC[C@H]23)cc1", "z-score": -0.876},
      {"smiles": "CC(C)[C@@H](OCc1ccccc1)[C@H](C)C=NOC[C@@H](O)COCc1ccco1", "z-score": -0.548},
      {"smiles": "O=C1[C@H]2[C@H]3[C@H](O)[C@H](O)CC(=NOCc4ccccc4)[C@@H]3CC[C@H]2C(=O)N1C[C@@H]1CCCO1", "z-score": 0.102},
      {"smiles": "CC(C)=CCCC(C)=CCON=C1C[C@@H](O)[C@@H](O)[C@@H]2[C@@H]3C(=O)N(C(C)(C)C)C(=O)[C@@H]3CC[C@H]12", "z-score": 0.0706},
      {"smiles": "CCOC(=O)[C@H](Cc1ccccc1)NC(=O)CCC1CC(OC(=O)NCCc2ccc(F)cc2)CC2(CCCC(COC(=O)NCCc3ccccc3OC)O2)O1", "note": "(stereo partly specified)", "z-score": 0.294},
      {"smiles": "COc1ccc(COC(=O)NN=C2C[C@@H](O)[C@@H](O)[C@@H]3[C@@H]4C(=O)N(C5CCCCC5)C(=O)[C@@H]4CC[C@H]23)cc1", "z-score": -0.712},
      {"smiles": "CC(C)=CCCC(C)=CCON=C1C[C@@H](O)[C@@H](O)[C@@H]2[C@@H]3C(=O)N(C4CCCCC4)C(=O)[C@@H]3CC[C@@H]12", "z-score": -0.18},
      {"smiles": "COC(=O)[C@@H]1CC[C@H](C)[C@@H](c2ccc(C)cc2)N1C(=O)c1ccc(C=NO[C@@H]2O[C@H](COC(C)=O)[C@@H](OC(C)=O)[C@H](OC(C)=O)[C@H]2OC(C)=O)cc1", "z-score": -2.1},
      {"smiles": "COc1cccc([C@H]2Oc3ccc(OC)cc3C(=NOC[C@@H](O)[C@H]3O[C@@H]4OC(C)(C)O[C@@H]4[C@H]3O)[C@@H]2O)c1", "z-score": -0.23},
      {"smiles": "O=C1[C@H]2[C@H]3[C@H](O)[C@H](O)CC(=NO[C@@H]4O[C@H](CO)[C@@H](O)[C@H](O)[C@H]4O)[C@H]3CC[C@H]2C(=O)N1c1cccc(Oc2ccccc2)c1", "z-score": -0.54},
      {"smiles": "CCN1C(=O)[C@H]2[C@H]3[C@H](O)[C@H](O)CC(=NOCC(C)C)[C@@H]3CC[C@H]2C1=O", "z-score": -0.654},
      {"smiles": "CC(C)C[C@H](NC(=O)CCC1CC(OC(=O)NCc2cccc3ccccc23)CC2(CCCC(COC(=O)NCc3ccccc3)O2)O1)C(=O)NCC(c1ccccc1)c1ccccc1", "note": "(stereo partly specified)", "z-score": -0.0969},
      {"smiles": "COC(=O)CC=C[C@@H](C)[C@@H](C=NOC[C@H]1O[C@H](c2ccccc2)C=C[C@@H]1Oc1ccc(OC)cc1)NS(=O)(=O)c1ccc(C)cc1", "z-score": -0.523},
      {"smiles": "C#CCCCON=C1C[C@@H](O)[C@@H](O)[C@@H]2[C@@H]3C(=O)N(c4ccc(F)cc4F)C(=O)[C@@H]3CC[C@H]12", "z-score": 0.306},
      {"smiles": "CO[C@H]1COC(=O)[C@@H](Cc2ccccc2)NC(=O)[C@@H](C)COC(=O)CCC[C@@H]1C", "z-score": 0.789},
      {"smiles": "COc1cccc([C@H]2Oc3ccc(OC)cc3C(=NO[C@@H](C)c3cn([C@H](CO)Cc4ccccc4)nn3)[C@@H]2O)c1", "z-score": -0.327},
      {"smiles": "CCOC(=O)NN=C1C[C@@H](O)[C@@H](O)[C@@H]2[C@@H]3C(=O)N(Cc4ccc5c(c4)OCO5)C(=O)[C@@H]3CC[C@H]12", "z-score": -0.598},
      {"smiles": "O=C(NN=C1C[C@@H](O)[C@@H](O)[C@@H]2[C@@H]3C(=O)N(C[C@@H]4CCCO4)C(=O)[C@@H]3CC[C@H]12)OCc1ccccc1", "z-score": -0.165},
      {"smiles": "CC(C)CON=C1C[C@@H](O)[C@@H](O)[C@@H]2[C@@H]3C(=O)N(c4ccc(F)cc4F)C(=O)[C@@H]3CC[C@H]12", "z-score": 0.178},
      {"smiles": "C[C@@H](c1ccccc1)N1C(=O)[C@H]2[C@H]3[C@H](O)[C@H](O)CC(=NO[C@@H]4O[C@H](CO)[C@@H](O)[C@H](O)[C@H]4O)[C@@H]3CC[C@H]2C1=O", "z-score": 0.0309},
      {"smiles": "CCOC(=O)[C@H](CC(C)C)NC(=O)CCC1CC(OC(=O)NCc2ccc3c(c2)OCO3)CC2(CCCC(COC(=O)NCC3CCCCC3)O2)O1", "note": "(stereo partly specified)", "z-score": 0.61},
      {"smiles": "O=C1[C@H]2[C@H]3[C@H](O)[C@H](O)CC(=NOC[C@@H](O)COCc4ccco4)[C@H]3CC[C@H]2C(=O)N1C[C@@H]1CCCO1", "z-score": -0.0426},
      {"smiles": "CCOC(=O)NN=C1C[C@@H](O)[C@@H](O)[C@@H]2[C@@H]3C(=O)N([C@@H](C)c4ccccc4)C(=O)[C@@H]3CC[C@@H]12", "z-score": -0.143},
      {"smiles": "CC(CCN1CCCc2nc(C)c(C)cc21)=NOC(C)CN1CCCCc2nc(C)c(C)cc21", "note": "(stereo unspecified)", "z-score": -0.496},
      {"smiles": "CO[C@H]1COC(=O)[C@H](C)NC(=O)CC=C[C@@H](C)[C@H](OC)COC(=O)[C@@H](OCc2ccccc2)C=C[C@@H]1C", "z-score": -0.017},
      {"smiles": "COC(=O)[C@H](C)NC(=O)CCC1CC(OC(=O)NCCc2ccc(F)cc2)CC2(CCCC(COC(=O)NCc3cccc(C(F)(F)F)c3)O2)O1", "note": "(stereo partly specified)", "z-score": -1.14},
      {"smiles": "CCOC(=O)CCN1C(=O)[C@H]2[C@H]3[C@H](O)[C@H](O)CC(=NOCC(C)C)[C@H]3CC[C@H]2C1=O", "z-score": 0.444},
      {"smiles": "CCOC(=O)NN=C1C[C@@H](O)[C@@H](O)[C@@H]2[C@@H]3C(=O)N([C@@H](C)c4ccccc4)C(=O)[C@@H]3CC[C@H]12", "z-score": -0.657},
      {"smiles": "COc1ccc(O[C@H]2C=C[C@@H](c3ccccc3)O[C@@H]2CON=C(C)CCN2CCc3nc(-c4ccccc4)c(-c4ccccc4)cc3C2)cc1", "z-score": -0.434},
      {"smiles": "C#CCCCON=C1C[C@@H](O)[C@@H](O)[C@@H]2[C@@H]3C(=O)N(c4ccc(F)cc4F)C(=O)[C@@H]3CC[C@@H]12", "z-score": 0.0107},
      {"smiles": "Cc1ccc(S(=O)(=O)N[C@H]2COC(=O)CC=C[C@@H](C)COC(=O)CC=C[C@@H]2C)cc1", "z-score": 0.238},
      {"smiles": "CC(C)CON=C1C[C@@H](O)[C@@H](O)[C@@H]2[C@@H]3C(=O)N(C[C@@H]4CCCO4)C(=O)[C@@H]3CC[C@@H]12", "z-score": -0.0365},
      {"smiles": "Cc1ccc(S(=O)(=O)OC[C@H]2CN3[C@H](c4ccc(Br)cc4)[C@@H](C)CC[C@H]3C(=O)O2)cc1", "z-score": -0.632}
    ]}
  ]
}
